Screening data deposited in PubChem BioAssay by The Scripps Research Institute Molecular Screening Center.
PPARg SRC2 recr: agonists of PPARg-SRC-2 recruitment, primary screen, biochemical, HTS; PPARgamma LBD-SRC-2 recruitment; activation, % at 8 µM; 200,000 tested, 0.34% active; Peroxisome proliferator-activated receptor gamma (Homo sapiens), P37231;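 also: 0% = vehicle and 100% = reference agonist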
PPARg SRC3 recr: PPARgamma agonists recruiting SRC-3 coactivator, primary screen, biochemical. Peroxisome proliferator-activated receptor gamma (Homo sapiens), P37231. biochemical PPARgamma/SRC-3 coactivator recruitment assay. activation, % at 8 µM. 200,000 tested, 0.26% active; in the data active = activation above about 23%;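 also: 0% = DMSO and 100% = reference agonist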
SRC3 TRFRET art: TR-FRET detection interference compounds, artefact control for PPARgamma SRC-3 recruitment agonists, biochemical, TR-FRET ratio; TR-FRET artefact counter-screen, PPARgamma/SRC-3 format; active compounds read high; TR-FRET ratio at 8 µM; 99,000 tested, 0.39% active; AID 1048, 2008; in the data active = TR-FRET ratio above about 2000
SRC1 TRFRET art: TR-FRET detection interference compounds, primary screen, artefact control for PPARgamma SRC-1 recruitment agonists, biochemical, TR-FRET emission ratio | TR-FRET detection artefact counter-screen; active compounds read high | TR-FRET ratio at 8 µM | 99,000 tested, 0.34% active | AID 1051, 2008; in the data active = TR-FRET ratio above about 2300
PPARg SRC1 recr: PPARgamma agonists recruiting SRC-1 coactivator, primary screen, biochemical | PPARgamma-SRC-1 coactivator recruitment biochemical assay | activation, % at 8 µM | 200,000 tested, 0.41% active | AID 631, 2007; in the data active = activation above about 19%;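 also: 0% = DMSO and 100% = reference agonist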
TR-FRET SRC-2 ct: TR-FRET signal artefacts, primary screen, artefact control for PPARgamma SRC-2 agonist project, biochemical. TR-FRET artefact counter-screen; active compounds read high. TR-FRET ratio at 8 µM. 200,000 tested, 0.4% active; in the data active = TR-FRET ratio above about 2000
PPARg SRC2 conf: agonists of PPARgamma SRC-2 coactivator recruitment, confirmation, biochemical, HTS | shares compounds with PPARg SRC3 recr | biochemical SRC-2 recruitment by PPARgamma | activation, % at 8 µM | 790 tested, 52% active | AID 1297, 2008;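 also: 0% = vehicle alone and 100% = reference agonist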
PPARg SRC1 conf: PPARgamma agonists recruiting SRC-1 coactivator, confirmation, biochemical. shares compounds with PPARg SRC3 recr. PPARgamma–SRC-1 coactivator recruitment biochemical assay. activation, % at 8 µM. 790 tested, 43% active; in the data active = activation above about 20%;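 also: 0% = vehicle wells and 100% = reference agonist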
PPARg SRC3 ag: PPARgamma-driven SRC-3 coactivator recruitment agonists, confirmation, biochemical; shares compounds with PPARg SRC3 recr; biochemical PPARgamma-SRC-3 coactivator recruitment, agonist mode; activation, % at 8 µM; 790 tested, 29% active; AID 1301, 2008; in the data active = activation above about 24%;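 also: 0% = vehicle wells and 100% = reference agonist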
* = called active by the depositor; nt = no result shown. This is a sample that favours compounds with a hit; in the whole collection about 0.84% have one here. Rule as the data show it, unless noted: active = activation above about 22%; inactive = the rest.

SMILES	PPARg SRC2 recr	PPARg SRC3 recr	SRC3 TRFRET art	SRC1 TRFRET art	PPARg SRC1 recr	TR-FRET SRC-2 ct	PPARg SRC2 conf	PPARg SRC1 conf	PPARg SRC3 ag
O=C(Nc1nc2c(s1)COc1ccccc1-2)c1cccs1	27.0*	15.1	nt	nt	18.6	2118*	41.4*	31.5*	28.0*
Cc1c(O)c2c3c(cccc3c1O)C(=O)N(c1ccccc1)C2=O	22.4*	14.2	2155*	2683*	24.5*	2078*	26.2*	16.2	19.0
Cc1cc2cc(CNC(=O)c3ccc(S(=O)(=O)N4CCOCC4)cc3)ccc2n1C	8.3	45.0*	nt	nt	30.9*	2210*	35.4*	29.1*	18.9
CC(C)(C)C(=O)COC(=O)c1cc(-c2cccnc2)nc2ccccc12	-6.7	0.6	1544	1825	-0.2	1571	nt	nt	nt
CCOC(=O)C1CCN(C(=O)CSc2cc(=O)n(CC)c3ccccc23)CC1	53.3*	61.9*	nt	nt	44.0*	2661*	39.7*	26.9*	27.2*
Cc1cc(N)n(-c2ccc(S(=O)(=O)c3ccc(C(C)C)cc3)cc2)n1	1.4	5.9	1554	1711	4.6	1574	nt	nt	nt
O=C1NC(=Nc2cccc(Cl)c2)SC1Cc1cccc(Cl)c1Cl (stereo not given)	0.2	12.2	nt	nt	-4.1	1572	nt	nt	nt
Cc1ccccc1OCC(=O)NC(=S)Nc1ccc2c3c(cccc13)CC2	10.7	14.3	nt	nt	8.4	1639	nt	nt	nt
Cc1ccc2[nH]c3c(=S)nc[nH]c3c2c1	38.0*	21.9	2834*	2302	23.2*	2733*	13.7	5.5	9.9
Cc1nc2ccc(NC(=O)c3cc(S(=O)(=O)N(C)c4ccccc4)ccc3Cl)cc2s1	-3.3	3.2	1598	1567	-4.3	1528	nt	nt	nt
CCSc1nc2c(c(=O)[nH]c(=O)n2C)n1C	15.3	4.4	nt	nt	7.8	1656	nt	nt	nt
CN(C)c1ccc(NC(=O)CSc2nc(N)c(C(=O)Nc3ccc(N(C)C)cc3)s2)cc1	24.1*	19.6	nt	nt	13.2	1835	6.7	10.8	4.5
COC(=O)c1cc2ccccn2c2c(C(=O)OC)c(C(=O)OC)cc1-2	5.8	3.1	nt	nt	8.8	1669	nt	nt	nt
Cc1cc(NC(=S)N(Cc2ccc(Br)cc2)Cc2ccc(C(=O)O)cc2)ccc1Cl	16.0	3.4	1602	1912	4.9	1850	nt	nt	nt
CN(C)c1ccc(NC(=O)Nc2ccc3snnc3c2)cc1	20.6	36.3*	nt	nt	22.7*	1850	4.2	1.4	2.9
C#CCn1c(=NC(=O)c2sc3ccccc3c2Cl)sc2cc(S(N)(=O)=O)ccc21	32.9*	15.8	2062*	2366*	13.4	2057*	32.9*	21.5*	14.9
CC(=O)c1cnc(-c2ccccc2Cl)s1	14.7	12.5	1925	2031	21.9*	1855	19.6	12.5	10.0
COc1cccc(NC(=O)c2ncc(Cl)c(Cl)c2Cl)c1	6.4	4.7	1560	1842	2.1	1554	nt	nt	nt
CCN(CC)c1ccc(/C=C2/C(=O)ON=C2C)cc1	11.4	25.9*	1737	2156	18.0	1519	15.2	10.8	14.1
Cc1ccc(NC(=O)COC(=O)[C@H](C)N2C(=O)C3CC=CCC3C2=O)cc1S(=O)(=O)N(C)C (stereo not given in full)	-9.5	-2.8	1528	1712	4.7	1661	nt	nt	nt
S=c1[nH]nc(-c2ccccc2)o1	66.9*	71.2*	nt	nt	56.2*	2863*	51.7*	37.2*	35.2*
CN(C)c1ccc(N/C=C/C(=O)C(C)(C)C)cc1	80.6*	70.1*	nt	nt	12.8	2723*	7.0	9.5	7.2
S=C(NNc1ccc2ccccc2c1)NC1CCCCC1	6.5	2.1	1593	1913	-2.5	1608	nt	nt	nt
